From PubChem BioAssay (NCATS)
Records with an inconclusive call do not appear. A call without a number means that no potency is given here. Activity calls are given as the source filed them. Calls follow the shape of the dose curve; as a rule, active = well fitted inhibition curve with a large enough effect in the repeat runs; inconclusive = weak or mixed curves; inactive = flat fitted curve, though single readings scatter.

Target: Cytochrome P450 2D6 (Homo sapiens) (UniProt P10635)
Test: Cytochrome P450 family 2 subfamily D member 6 (CYP2D6) small molecule antagonists: luciferase biochemical (cell-free) qHTS assay (AID 1645840); also: nearly all actives have a fitted effect of over 55% in size
Conditions: P450-Glo CYP2D6 enzyme, luciferin luminescence, 1 h; series mostly up to 57.4 µM
In short: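 P450-Glo CYP2D6 system: proluciferin substrate converted by enzyme to luciferin, read by luminescence proportional to activity. Enzyme-substrate mix with compound 10 min at room temperature, then NADPH regeneration 1 h before detection reagent.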
Potency is read from the fitted curve at half-maximal effect.

Chain of Cytochrome P450 2D6 (Homo sapiens) (P10635 whole entry, looked up): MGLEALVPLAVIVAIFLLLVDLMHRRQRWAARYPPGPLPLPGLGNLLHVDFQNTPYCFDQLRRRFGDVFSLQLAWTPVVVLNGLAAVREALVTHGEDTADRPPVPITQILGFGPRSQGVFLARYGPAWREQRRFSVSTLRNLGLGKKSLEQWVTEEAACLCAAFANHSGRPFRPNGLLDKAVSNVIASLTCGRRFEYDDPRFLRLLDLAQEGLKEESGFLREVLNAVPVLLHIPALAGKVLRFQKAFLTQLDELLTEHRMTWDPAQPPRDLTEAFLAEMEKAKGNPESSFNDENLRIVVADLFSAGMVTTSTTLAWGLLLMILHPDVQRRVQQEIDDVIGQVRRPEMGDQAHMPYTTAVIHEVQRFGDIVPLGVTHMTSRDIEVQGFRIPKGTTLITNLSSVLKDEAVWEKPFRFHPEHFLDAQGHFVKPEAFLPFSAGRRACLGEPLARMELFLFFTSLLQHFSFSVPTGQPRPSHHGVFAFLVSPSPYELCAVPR

Row | SMILES | Potency
1 | CC(C)C(=O)Nc1cccc(C2CN3CCSC3=N2)c1 (stereo not given) | inactive
2 | COc1ccc2c(c1)c(CC(=O)OC/C=C(\C)CC/C=C(\C)CCC=C(C)C)c(C)n2C(=O)c1ccc(Cl)cc1 | 12.3 µM (active)
3 | CN(C(=O)C(Cl)Cl)c1ccc(OC(=O)c2ccco2)cc1 | inactive
4 | Cc1onc(-c2c(Cl)cccc2Cl)c1C(=O)Cl | inactive
5 | COc1c(C)c2c(c(O)c1C/C=C(\C)CCC(=O)OCCN1CCOCC1)C(=O)OC2 | 13.8 µM (active)
